# The whole screen tested about 310,000 compounds, of which about 14,000 (4.5%) showed an effect of 50% or more. Effects have a minus sign here. This is one part of a sample in which strong results are shown more often than they occur.
# Target: human ether-à-go-go-related gene (hERG) potassium channel (human, UniProt Q12809)
# Experiment: primary screen, population patch clamp on CHO cells stably expressing hERG; higher = less effect of the substance
# 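Note: peak tail current of the secondary pulse compared with the same well before compound.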
# human ether-à-go-go-related gene (hERG) potassium channel, sequence (Q12809 whole entry, looked up): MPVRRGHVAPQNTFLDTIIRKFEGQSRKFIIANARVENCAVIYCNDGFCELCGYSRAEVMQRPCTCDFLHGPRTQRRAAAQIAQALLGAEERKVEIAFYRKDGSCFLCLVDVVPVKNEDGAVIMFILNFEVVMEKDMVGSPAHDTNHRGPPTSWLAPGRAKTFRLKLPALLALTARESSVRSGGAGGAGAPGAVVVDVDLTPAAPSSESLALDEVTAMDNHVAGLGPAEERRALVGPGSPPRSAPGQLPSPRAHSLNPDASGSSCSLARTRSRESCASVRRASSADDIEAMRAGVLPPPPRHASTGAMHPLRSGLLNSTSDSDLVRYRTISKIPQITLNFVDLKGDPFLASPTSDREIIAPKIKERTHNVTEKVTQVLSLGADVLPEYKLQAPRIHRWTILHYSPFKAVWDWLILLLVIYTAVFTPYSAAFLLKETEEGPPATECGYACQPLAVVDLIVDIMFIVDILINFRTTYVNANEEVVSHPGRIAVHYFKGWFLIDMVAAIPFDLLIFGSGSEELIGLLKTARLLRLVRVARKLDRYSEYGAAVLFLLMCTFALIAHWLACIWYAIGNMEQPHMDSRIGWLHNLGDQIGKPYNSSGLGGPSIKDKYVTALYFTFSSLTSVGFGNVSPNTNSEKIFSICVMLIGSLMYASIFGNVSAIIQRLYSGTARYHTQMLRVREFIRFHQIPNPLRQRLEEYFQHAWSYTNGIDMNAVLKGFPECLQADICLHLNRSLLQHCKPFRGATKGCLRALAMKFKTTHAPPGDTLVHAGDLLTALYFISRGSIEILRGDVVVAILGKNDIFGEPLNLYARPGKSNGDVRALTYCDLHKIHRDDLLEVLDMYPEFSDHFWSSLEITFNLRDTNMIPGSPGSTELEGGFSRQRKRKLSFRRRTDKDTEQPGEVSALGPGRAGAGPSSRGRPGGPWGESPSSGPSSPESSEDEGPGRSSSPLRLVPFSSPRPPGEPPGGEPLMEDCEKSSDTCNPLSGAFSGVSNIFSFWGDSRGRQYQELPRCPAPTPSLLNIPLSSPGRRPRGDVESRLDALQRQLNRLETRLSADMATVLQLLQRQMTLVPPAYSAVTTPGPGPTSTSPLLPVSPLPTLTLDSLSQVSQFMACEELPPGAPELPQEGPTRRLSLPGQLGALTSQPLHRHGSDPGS
row,SMILES,"hERG current change (%, negative = inhibition) at 10uM"
1,COC(=O)c1oc2ccc(Br)cc2c1NC(=O)CN1CCN(C)CC1,-62.3%
2,CCC(C)NC(=O)CSC1=Nc2ccccc2C2=NC(c3ccccc3)C(=O)N12 (centres unmarked),-55.3%
3,O=C(OCC(=O)N1CCOCC1)c1ccc(N2CCOCC2)c([N+](=O)[O-])c1,19.9%
4,O=C(Nc1cccc(S(=O)(=O)N2CCOCC2)c1)C1=NN(c2ccccc2)C(=O)CC1,-42.9%
5,N#CCSc1nnc(COc2cccc3ccccc23)n1-c1cccc(Cl)c1,8.77%
6,O=C(NC1CCCCCC1)C(=S)NCc1ccccc1,5.94%
7,O=C(CNC(=O)c1cccs1)Nc1ccncc1,8.67%
8,CCN1CCN(CCCN(Cc2ccco2)C(=S)Nc2cccc(Cl)c2C)CC1,-61.2%
9,Cc1nc2ncnn2c(C)c1C/C=C/c1ccccc1,-15.3%
10,CCCCN(C)CCNC(=O)c1ccc2c(c1)NC(=O)C(N1CCCCC1)S2 (centres unmarked),2.48%
11,Cc1nn(C)c(C(=O)Nc2ccc(S(=O)(=O)NC34CC5CC(CC(C5)C3)C4)cc2)c1Br,9.77%
12,Nc1c(/C=C2\C=Nc3ccccc32)c(=O)nc2sc(CC(=O)N3CCOCC3)nn12,17.2%
13,COc1ccc(NC(=O)CN(C)C(=O)c2cn(-c3ccccc3)nc2-c2ccc(OC)cc2)cc1,-7.66%
14,COc1cc(O)c(C(CCN2CCCCC2)c2cc(OC)c(OC)c(OC)c2)c(OC)c1 (centres unmarked),4.24%
15,COCCn1c(-c2ccccc2)nc(=S)c2c1CC(C)(C)OC2,-11.5%
16,CC(=O)c1sc(N2CCOCC2)nc1-c1ccccc1,-6.27%
17,Cc1cc(C)cc(NC(=O)CSc2nc(=O)n(CCCN3CCOCC3)c3c2CCCC3)c1,-55.2%
18,Cc1cccc(C(=O)Oc2ccc(/C=N/NC(=O)c3ccc(O)cc3)cc2)c1,28.6%
19,CC(C)CCn1c(CN2CCN(C(=O)c3ccco3)CC2)nc2c1c(=O)n(C)c(=O)n2C,-39.9%
20,COC(=O)c1ccc(NC(=O)COC(=O)C2CCC2)cc1,4.03%
21,O=C1CN(C(=O)c2cc3ccccc3oc2=O)C(c2ccccc2)c2cc(F)ccc2N1 (centres unmarked),-33.9%
22,O=C(COC(=O)C1=NNC(=O)CC1)NCCc1ccccc1,17.4%
23,O=C(c1cc(-c2ccc(Cl)cc2Cl)on1)N1CCOCC1,-9.72%
24,Cc1cc([N+](=O)[O-])nn1CC(=O)Nc1c(C)n(C)n(-c2ccccc2)c1=O,18.4%
25,Cc1c(C(=O)NCc2cccnc2)sc2nc(-c3ccccc3)cn12,-55.2%
26,COC(=O)[C@@H](NC(=O)NC1CCCc2ccccc21)C(C)C (some centres unmarked),9.47%
27,COc1cc(OC)c(NC(=O)CN(C)S(=O)(=O)c2ccc3[nH]c(=O)oc3c2)cc1Cl,3.44%

row,SMILES,"hERG current change (%, negative = inhibition) at 10uM"
1,CCCc1cc(=O)oc2cc(C)c3c(C)coc3c12,5.51%
2,COC(=O)c1cccc(Nc2nc(-c3ccncc3)nc3ccccc23)c1,28.5%
3,N#Cc1c(NC(=O)c2cc([N+](=O)[O-])ccc2N2CCOCC2)sc2c1CCCC2,4.02%
4,Cc1ccc(-n2cc(CN(C)Cc3nccn3C)c(-c3ccc(F)cc3)n2)cc1,-37.6%
5,O=C(Nc1ccccc1C(=O)Nc1ccccn1)c1cccc([N+](=O)[O-])c1,-58.2%
6,CC(C)C(NS(=O)(=O)c1ccc2c(c1)oc(=O)n2C)C(=O)N1CCN(C2CCCCC2)CC1 (centres unmarked),2.88%
7,COC(=O)c1ccc(NC(=O)c2ccccc2N(C)S(=O)(=O)c2ccccc2)cc1,16.3%
8,CCCc1cc(=O)oc2cc(OCC(=O)NCCCn3ccnc3)ccc12,-47.1%
9,CN1CCN(C(=O)C23CCC(C)(C(=O)C2Br)C3(C)C)CC1 (centres unmarked),1.95%
10,CCOC(=O)C1CCN(CC(O)COc2ccc(C(=O)CC)cc2)CC1.Cl (centres unmarked),-68.5%
11,COc1cccc(C(C(=O)NC2CCCC2)N(C(=O)c2ccco2)c2cccc(C(C)=O)c2)c1OC (centres unmarked),13.9%
12,CC(NC(=O)C(=O)NCCN1CCN(C(=O)c2ccccc2Br)CC1)c1ccccc1 (centres unmarked),6.37%
13,Cc1ccc(NC(=O)CN(C)C(=O)c2ccc3[nH]c4c(c3c2)CC(C)CC4)cc1 (centres unmarked),8.58%
14,O=C(c1ccc(S(=O)(=O)N2CCCCCC2)cc1)N1CCN(Cc2ccccc2)CC1,-19.5%
15,CCCCC(CC)C(=O)Nc1cc(C(=O)NCc2ccc(C)cc2)ccc1N1CCC2(CC1)CC(c1ccccc1)=NO2 (centres unmarked),2.86%
16,COc1ccc(/C=N/n2cnc3c(sc(=S)n3-c3ccccc3)c2=O)cc1,13.4%
17,Clc1ccc(OCCCN2CCCC2)cc1Cl.O=C(O)C(=O)O,-67.7%
18,O=C(NCc1ccncc1)c1cncc(Br)c1,10.1%
19,CC[n+]1ccccc1/C=C/Nc1ccccc1.[I-],-44.7%
20,Cc1ccc(C2CCN(C(=S)NC3CCCCC3)C2)cc1 (centres unmarked),-5.82%
21,CCCCn1c(N)c(N(CCOC)C(=O)c2c(CC)noc2C)c(=O)[nH]c1=O,19.9%
22,S=C(NCCN1CCOCC1)N1CCN(c2cccc(Cl)c2)CC1,-16%
23,COCCCNCCOCCOc1ccc(Cl)cc1Br.O=C(O)C(=O)O,-51.9%
24,Cc1cc(O)c(/C=N/Nc2cccc(Cl)c2)c(=O)o1,1.55%
25,O=C(NC1CCCC1)c1cc(S(=O)(=O)N2CCOCC2)c(Cl)cc1Cl,-8.15%
26,COc1ccccc1N1CCN(C(=O)C2CC2)CC1,20%

# Reference: paper PMC4336329 (PLoS ONE, 2015)
